# Measured values: the supplement of paper PMC12282887
# ± gives the standard deviation of the averaged measurements.
# How the values were obtained:
# Assay in all cases: promoter activity interaction Z-score (Lux/OD deviation from empty-vector control); higher = stronger promoter induction by the compound
# [1] = tested on: E. coli BW25113 soxSp lux reporter
# In short: (§1)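 Four 1:2 dilutions of each compound were tested in biological duplicates on E. coli BW25113 carrying low-copy luxCDABE promoter reporters, either wild type or deleted for one of three genes. Cultures of 40 µl LB Lennox in 384-well plates were kept at 37°C and read for OD600 and luminescence every 30 min for 12 h. Integration windows were 0–8 h for wild type and 1–9 h for deletion strains, and wells under 10% of the median growth value were discarded. The score is a Z-transformed residual of growth-normalised luminescence relative to a control fit.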
# [2] = tested on: E. coli BW25113 tolCp lux reporter
# In short: as §1
# [3] = tested on: E. coli BW25113 acrABp lux reporter
# In short: as §1
# [4] = tested on: E. coli BW25113 micFp lux reporter
# In short: as §1
# [5] = tested on: E. coli BW25113 ompFp lux reporter
# In short: as §1
# [6] = tested on: E. coli BW25113 robp lux reporter
# In short: as §1
# [7] = 3.6 µg/ml, genetic background: wild type
# [8] = 3.6 µg/ml, genetic background: ΔmarA
# [9] = 3.6 µg/ml, genetic background: Δrob
# [10] = 3.6 µg/ml, genetic background: ΔsoxS
# [11] = 0.0012 µg/ml, genetic background: wild type
# [12] = 0.0012 µg/ml, genetic background: ΔmarA
# [13] = 0.0012 µg/ml, genetic background: Δrob
# [14] = 0.0012 µg/ml, genetic background: ΔsoxS
# [15] = 0.0025 µg/ml, genetic background: wild type
# [16] = 0.0025 µg/ml, genetic background: ΔmarA
# [17] = 0.0025 µg/ml, genetic background: Δrob
# [18] = 0.0025 µg/ml, genetic background: ΔsoxS
# [19] = 0.005 µg/ml, genetic background: wild type
# [20] = 0.005 µg/ml, genetic background: ΔmarA
# [21] = 0.005 µg/ml, genetic background: Δrob
# [22] = 0.005 µg/ml, genetic background: ΔsoxS
# [23] = 0.0099 µg/ml, genetic background: wild type
# [24] = 0.0099 µg/ml, genetic background: ΔmarA
# [25] = 0.0099 µg/ml, genetic background: Δrob
# [26] = 0.0099 µg/ml, genetic background: ΔsoxS
smiles,measurement,setting,value
O=C1CN(/N=C/c2ccc([N+](=O)[O-])o2)C(=O)N1 [Nitrofurantoin],promoter activity interaction Z-score,[1]; [7],0.367 ± 0.26
same,promoter activity interaction Z-score,[1]; [8],0.0789 ± 0.17
same,promoter activity interaction Z-score,[1]; [9],-0.00598 ± 0.3
same,promoter activity interaction Z-score,[1]; [10],0.987 ± 0.11
same,promoter activity interaction Z-score,"[2]; 0.45 µg/ml, genetic background: wild type",-0.752 ± 0.08
same,promoter activity interaction Z-score,"[2]; 0.45 µg/ml, genetic background: ΔmarA",-0.242 ± 1.3
same,promoter activity interaction Z-score,"[2]; 0.45 µg/ml, genetic background: Δrob",-0.5 ± 0.78
same,promoter activity interaction Z-score,"[2]; 0.45 µg/ml, genetic background: ΔsoxS",-0.5485 ± 0.0052
same,promoter activity interaction Z-score,"[2]; 0.89 µg/ml, genetic background: wild type",0.445 ± 0.35
same,promoter activity interaction Z-score,"[2]; 0.89 µg/ml, genetic background: ΔmarA",0.287 ± 1.1
same,promoter activity interaction Z-score,"[2]; 0.89 µg/ml, genetic background: Δrob",-0.164 ± 0.15
same,promoter activity interaction Z-score,"[2]; 0.89 µg/ml, genetic background: ΔsoxS",-0.317 ± 0.33
same,promoter activity interaction Z-score,"[2]; 1.8 µg/ml, genetic background: wild type",-0.711 ± 0.13
same,promoter activity interaction Z-score,"[2]; 1.8 µg/ml, genetic background: ΔmarA",-0.75 ± 0.79
same,promoter activity interaction Z-score,"[2]; 1.8 µg/ml, genetic background: Δrob",0.238 ± 0.13
same,promoter activity interaction Z-score,"[2]; 1.8 µg/ml, genetic background: ΔsoxS",0.385 ± 1.6
same,promoter activity interaction Z-score,[2]; [7],1.24 ± 0.17
same,promoter activity interaction Z-score,[2]; [8],-1.22 ± 0.056
same,promoter activity interaction Z-score,[2]; [9],0.356 ± 0.69
same,promoter activity interaction Z-score,[2]; [10],0.0431 ± 0.49
O=C(O)c1cn(C2CC2)c2cc(N3CCNCC3)c(F)cc2c1=O [Ciprofloxacin],promoter activity interaction Z-score,[3]; [11],-0.0508 ± 0.0034
same,promoter activity interaction Z-score,[3]; [12],0.353 ± 0.13
same,promoter activity interaction Z-score,[3]; [13],0.173 ± 0.043
same,promoter activity interaction Z-score,[3]; [14],0.42 ± 0.15
same,promoter activity interaction Z-score,[3]; [15],0.086 ± 0.043
same,promoter activity interaction Z-score,[3]; [16],0.398 ± 0.6
same,promoter activity interaction Z-score,[3]; [17],0.0723 ± 0.032
same,promoter activity interaction Z-score,[3]; [18],0.345 ± 0.36
same,promoter activity interaction Z-score,[3]; [19],-0.0602 ± 0.085
same,promoter activity interaction Z-score,[3]; [20],0.14 ± 0.38
same,promoter activity interaction Z-score,[3]; [21],-0.262 ± 0.024
same,promoter activity interaction Z-score,[3]; [22],0.245 ± 0.15
same,promoter activity interaction Z-score,[3]; [23],3.2 ± 0.99
same,promoter activity interaction Z-score,[4]; [11],-0.234 ± 0.19
same,promoter activity interaction Z-score,[4]; [12],0.0327 ± 0.0091
same,promoter activity interaction Z-score,[4]; [13],-0.0152 ± 0.072
same,promoter activity interaction Z-score,[4]; [14],0.0125 ± 0.049
same,promoter activity interaction Z-score,[4]; [15],-0.177 ± 0.22
same,promoter activity interaction Z-score,[4]; [16],0.0702 ± 0.0035
same,promoter activity interaction Z-score,[4]; [17],0.0396 ± 0.11
same,promoter activity interaction Z-score,[4]; [18],0.236 ± 0.43
same,promoter activity interaction Z-score,[4]; [19],0.0988 ± 0.0042
same,promoter activity interaction Z-score,[4]; [20],0.222 ± 0.086
same,promoter activity interaction Z-score,[4]; [21],0.149 ± 0.08
same,promoter activity interaction Z-score,[4]; [22],0.0364 ± 0.036
same,promoter activity interaction Z-score,[4]; [23],-0.518 ± 0.27
same,promoter activity interaction Z-score,[4]; [24],-0.126 ± 0.0091
same,promoter activity interaction Z-score,[4]; [25],-0.163
same,promoter activity interaction Z-score,[4]; [26],-0.0606 ± 0.43
same,promoter activity interaction Z-score,[5]; [11],-0.438 ± 0.12
same,promoter activity interaction Z-score,[5]; [12],-0.0468 ± 0.33
same,promoter activity interaction Z-score,[5]; [13],-0.155 ± 0.71
same,promoter activity interaction Z-score,[5]; [14],0.116 ± 0.044
same,promoter activity interaction Z-score,[5]; [15],-0.471 ± 0.096
same,promoter activity interaction Z-score,[5]; [16],-0.00111 ± 0.52
same,promoter activity interaction Z-score,[5]; [17],-0.691 ± 0.58
same,promoter activity interaction Z-score,[5]; [18],0.136 ± 0.14
same,promoter activity interaction Z-score,[5]; [19],-0.511 ± 0.028
same,promoter activity interaction Z-score,[5]; [20],-0.0342 ± 0.14
same,promoter activity interaction Z-score,[5]; [21],-0.495 ± 0.56
same,promoter activity interaction Z-score,[5]; [22],-0.279 ± 0.43
same,promoter activity interaction Z-score,[5]; [23],-0.587 ± 0.72
same,promoter activity interaction Z-score,[6]; [11],0.0678 ± 0.12
same,promoter activity interaction Z-score,[6]; [12],0.253 ± 0.13
same,promoter activity interaction Z-score,[6]; [13],0.0957 ± 0.66
same,promoter activity interaction Z-score,[6]; [14],1.22 ± 0.77
same,promoter activity interaction Z-score,[6]; [15],0.3 ± 0.26
same,promoter activity interaction Z-score,[6]; [16],-0.0277 ± 0.16
same,promoter activity interaction Z-score,[6]; [17],0.0548 ± 0.78
same,promoter activity interaction Z-score,[6]; [18],1.24 ± 1.1
same,promoter activity interaction Z-score,[6]; [19],0.247 ± 0.46
same,promoter activity interaction Z-score,[6]; [20],0.267 ± 0.41
same,promoter activity interaction Z-score,[6]; [21],-0.0594 ± 0.79
same,promoter activity interaction Z-score,[6]; [22],0.171 ± 0.16
same,promoter activity interaction Z-score,[6]; [23],-0.624 ± 0.76
same,promoter activity interaction Z-score,[6]; [24],-0.611
same,promoter activity interaction Z-score,[1]; [11],-0.0335 ± 0.15
same,promoter activity interaction Z-score,[1]; [12],0.12 ± 0.047
same,promoter activity interaction Z-score,[1]; [13],0.0163 ± 0.22
same,promoter activity interaction Z-score,[1]; [14],0.466 ± 0.26
same,promoter activity interaction Z-score,[1]; [15],-0.17 ± 0.048
same,promoter activity interaction Z-score,[1]; [16],0.0948 ± 0.18
same,promoter activity interaction Z-score,[1]; [17],-0.0974 ± 0.25
same,promoter activity interaction Z-score,[1]; [18],0.326 ± 0.014
same,promoter activity interaction Z-score,[1]; [19],0.14 ± 0.19
same,promoter activity interaction Z-score,[1]; [20],0.125 ± 0.098
same,promoter activity interaction Z-score,[1]; [21],0.0524 ± 0.27
same,promoter activity interaction Z-score,[1]; [22],0.682 ± 0.7
same,promoter activity interaction Z-score,[1]; [23],0.127 ± 0.063
same,promoter activity interaction Z-score,[1]; [24],0.0874 ± 0.13
same,promoter activity interaction Z-score,[1]; [25],-0.378 ± 0.17
same,promoter activity interaction Z-score,[1]; [26],3.89 ± 2.3
same,promoter activity interaction Z-score,[2]; [11],0.3 ± 0.42
same,promoter activity interaction Z-score,[2]; [12],0.215 ± 0.83
same,promoter activity interaction Z-score,[2]; [13],-0.563 ± 1
same,promoter activity interaction Z-score,[2]; [14],0.363 ± 0.45
same,promoter activity interaction Z-score,[2]; [15],0.307 ± 0.13
same,promoter activity interaction Z-score,[2]; [16],-0.633 ± 0.058
same,promoter activity interaction Z-score,[2]; [17],-0.452 ± 0.41
same,promoter activity interaction Z-score,[2]; [18],0.599 ± 0.74
same,promoter activity interaction Z-score,[2]; [19],0.224 ± 0.038
same,promoter activity interaction Z-score,[2]; [20],0.452 ± 0.24
same,promoter activity interaction Z-score,[2]; [21],-0.267 ± 1.4
same,promoter activity interaction Z-score,[2]; [22],0.965 ± 0.61
same,promoter activity interaction Z-score,[2]; [23],-0.238 ± 0.84
same,promoter activity interaction Z-score,[2]; [24],0.207 ± 0.2
same,promoter activity interaction Z-score,[2]; [25],-2.22 ± 0.97
same,promoter activity interaction Z-score,[2]; [26],1.85 ± 0.19
